Source: PubChem BioAssay
A number with no mark means an inactive call. Calls of active or inactive are those of the source. Cut-off read from the data, not from the text of the source, unless noted: active = inhibition above about 28%; inactive = the rest.

Tests used:
[1] = target: Nuclear receptor coactivator 3 (Homo sapiens) (UniProt Q9Y6Q9); assay: NCOA3 GAL4-fusion reporter inhibition – cell-based, luminescence, quadruplicate, confirmation (AID 588792;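 active = mean inhibition over 43.08%, the solvent-only control mean plus 3 SD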;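 note: 0% = DMSO treated cells and 100% = gossypol at 36 µM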); conditions: HEK293 GAL4-SRC3 luciferase reporter, at 3.6 µM, hits give high values
[2] = test system: transactivating tegument protein VP16 (Human herpesvirus 1), Gal4-VP16 luciferase reporter; assay: repression of VP16-driven luciferase reporter – cell-based, luminescence, high throughput, counter-screen for SRC3 inhibitor project (AID 588794; in the data active = inhibition above about 30%); conditions: mammalian cells, at 3.6 µM, hits give high values
[3] = target: Nuclear receptor coactivator 1 (Homo sapiens) (UniProt Q15788); assay: NCOA1 GAL4-fusion reporter inhibition – cell-based, luminescence, quadruplicate, confirmation (AID 588820;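 active = mean inhibition above 46.68%, the untreated control wells mean plus 3 SD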;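 note: 0% = DMSO wells and 100% = gossypol 36 µM treated wells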); conditions: HEK293 GAL4-SRC1 luciferase reporter, at 3.6 µM, hits give high values
[4] = repression of VP16-driven luciferase reporter – cell-based, luminescence, high throughput, counter-screen for SRC1 inhibitor project (AID 588824; in the data active = inhibition above about 25%); conditions: cell-based VP16 transactivation luciferase luminescence; at 3.6 µM; hits give high values
[5] = StAR promoter reporter inhibitors, counter-screen for LRH-1 inverse agonist project, cell-based, luminescence, high throughput (AID 651611); conditions: StAR promoter luciferase reporter counterscreen, at 3.6 µM, hits give high values
[6] = target: Nuclear receptor subfamily 5 group A member 2 (Homo sapiens) (UniProt O00482); assay: NR5A2 activity suppression in reporter cells – cell-based, luminescence, confirmation (AID 651613; in the data active = inhibition above about 42%;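 note: HEK293T cells co-transfected with LRH-1 and StAR promoter luciferase reporter; 0% = vehicle wells and 100% = parental cells lacking receptor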); conditions: cell-based LRH-1 luciferase reporter, inverse agonism; at 3.6 µM; hits give high values
[7] = target: Steroidogenic factor 1 (Homo sapiens) (UniProt Q13285); assay: inverse agonism at SF1 nuclear receptor – cell-based, luminescence, high throughput, counter-screen for LRH-1 inverse agonist project (AID 651614; in the data active = inhibition above about 44%;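 note: cells cotransfected with StAR promoter reporter and SF1 expression vector; 0% = vehicle on cells with receptor and 100% = vehicle on cells lacking receptor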); conditions: cell-based SF1 luciferase reporter, at 3.6 µM, hits give high values
[8] = compounds suppressing VP16-driven luciferase signal – cell-based, luminescence, high throughput, counter-screen for LRH-1 inverse agonist project (AID 651615; in the data active = inhibition above about 33%); conditions: Gal4-VP16 luciferase reporter cells, at 3.6 µM, hits give high values

Steroidogenic factor 1 (Homo sapiens), sequence (Q13285 whole entry, looked up, the tested form may be a part): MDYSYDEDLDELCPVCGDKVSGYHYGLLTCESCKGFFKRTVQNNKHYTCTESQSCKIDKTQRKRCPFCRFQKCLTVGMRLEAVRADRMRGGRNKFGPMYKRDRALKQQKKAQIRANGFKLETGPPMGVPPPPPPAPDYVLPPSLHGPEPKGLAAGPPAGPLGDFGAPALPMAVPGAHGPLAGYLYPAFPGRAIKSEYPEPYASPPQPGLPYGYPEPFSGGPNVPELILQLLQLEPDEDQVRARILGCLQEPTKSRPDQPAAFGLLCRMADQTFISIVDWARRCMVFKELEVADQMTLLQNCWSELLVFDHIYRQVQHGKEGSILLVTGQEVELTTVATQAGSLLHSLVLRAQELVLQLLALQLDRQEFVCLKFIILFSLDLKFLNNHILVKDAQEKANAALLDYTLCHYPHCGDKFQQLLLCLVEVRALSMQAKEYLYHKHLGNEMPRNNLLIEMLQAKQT
Nuclear receptor coactivator 3 (Homo sapiens), sequence (Q9Y6Q9 whole entry, looked up, the tested form may be a part): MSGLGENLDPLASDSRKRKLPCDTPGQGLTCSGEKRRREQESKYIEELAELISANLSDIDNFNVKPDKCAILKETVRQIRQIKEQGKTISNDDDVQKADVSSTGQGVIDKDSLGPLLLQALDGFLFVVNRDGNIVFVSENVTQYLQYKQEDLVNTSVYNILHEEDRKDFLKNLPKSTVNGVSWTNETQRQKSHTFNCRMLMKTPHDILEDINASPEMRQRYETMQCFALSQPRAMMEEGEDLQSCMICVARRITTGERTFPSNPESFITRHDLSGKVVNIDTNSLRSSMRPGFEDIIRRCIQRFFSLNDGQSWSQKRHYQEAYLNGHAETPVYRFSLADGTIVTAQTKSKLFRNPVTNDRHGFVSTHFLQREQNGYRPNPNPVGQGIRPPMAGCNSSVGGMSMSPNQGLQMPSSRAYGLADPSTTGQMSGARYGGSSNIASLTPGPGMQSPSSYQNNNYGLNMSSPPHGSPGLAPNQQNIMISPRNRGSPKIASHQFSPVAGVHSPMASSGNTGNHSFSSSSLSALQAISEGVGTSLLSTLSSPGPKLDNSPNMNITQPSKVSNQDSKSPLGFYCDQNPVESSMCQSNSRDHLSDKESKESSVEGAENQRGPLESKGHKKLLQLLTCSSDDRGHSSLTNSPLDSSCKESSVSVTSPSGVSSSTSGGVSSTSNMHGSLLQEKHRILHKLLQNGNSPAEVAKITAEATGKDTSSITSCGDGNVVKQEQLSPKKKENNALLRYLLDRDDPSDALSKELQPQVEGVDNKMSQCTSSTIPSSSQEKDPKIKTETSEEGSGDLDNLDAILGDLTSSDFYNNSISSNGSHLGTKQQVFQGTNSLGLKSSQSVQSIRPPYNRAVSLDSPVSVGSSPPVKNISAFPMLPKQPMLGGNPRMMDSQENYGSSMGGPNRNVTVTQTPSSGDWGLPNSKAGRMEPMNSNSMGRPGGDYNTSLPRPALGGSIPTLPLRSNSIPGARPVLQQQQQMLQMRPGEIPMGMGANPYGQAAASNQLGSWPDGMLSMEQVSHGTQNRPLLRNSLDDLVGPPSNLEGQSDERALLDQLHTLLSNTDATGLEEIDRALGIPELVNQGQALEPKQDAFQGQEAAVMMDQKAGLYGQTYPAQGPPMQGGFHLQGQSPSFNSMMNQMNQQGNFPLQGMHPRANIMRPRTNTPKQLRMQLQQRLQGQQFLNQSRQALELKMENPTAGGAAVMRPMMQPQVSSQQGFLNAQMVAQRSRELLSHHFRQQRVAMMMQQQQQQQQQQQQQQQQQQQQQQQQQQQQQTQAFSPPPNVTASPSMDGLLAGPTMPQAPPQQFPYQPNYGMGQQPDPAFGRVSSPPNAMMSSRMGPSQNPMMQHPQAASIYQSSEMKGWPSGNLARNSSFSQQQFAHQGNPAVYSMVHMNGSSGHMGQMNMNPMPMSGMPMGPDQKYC
Nuclear receptor coactivator 1 (Homo sapiens), sequence (Q15788 whole entry, looked up, the tested form may be a part): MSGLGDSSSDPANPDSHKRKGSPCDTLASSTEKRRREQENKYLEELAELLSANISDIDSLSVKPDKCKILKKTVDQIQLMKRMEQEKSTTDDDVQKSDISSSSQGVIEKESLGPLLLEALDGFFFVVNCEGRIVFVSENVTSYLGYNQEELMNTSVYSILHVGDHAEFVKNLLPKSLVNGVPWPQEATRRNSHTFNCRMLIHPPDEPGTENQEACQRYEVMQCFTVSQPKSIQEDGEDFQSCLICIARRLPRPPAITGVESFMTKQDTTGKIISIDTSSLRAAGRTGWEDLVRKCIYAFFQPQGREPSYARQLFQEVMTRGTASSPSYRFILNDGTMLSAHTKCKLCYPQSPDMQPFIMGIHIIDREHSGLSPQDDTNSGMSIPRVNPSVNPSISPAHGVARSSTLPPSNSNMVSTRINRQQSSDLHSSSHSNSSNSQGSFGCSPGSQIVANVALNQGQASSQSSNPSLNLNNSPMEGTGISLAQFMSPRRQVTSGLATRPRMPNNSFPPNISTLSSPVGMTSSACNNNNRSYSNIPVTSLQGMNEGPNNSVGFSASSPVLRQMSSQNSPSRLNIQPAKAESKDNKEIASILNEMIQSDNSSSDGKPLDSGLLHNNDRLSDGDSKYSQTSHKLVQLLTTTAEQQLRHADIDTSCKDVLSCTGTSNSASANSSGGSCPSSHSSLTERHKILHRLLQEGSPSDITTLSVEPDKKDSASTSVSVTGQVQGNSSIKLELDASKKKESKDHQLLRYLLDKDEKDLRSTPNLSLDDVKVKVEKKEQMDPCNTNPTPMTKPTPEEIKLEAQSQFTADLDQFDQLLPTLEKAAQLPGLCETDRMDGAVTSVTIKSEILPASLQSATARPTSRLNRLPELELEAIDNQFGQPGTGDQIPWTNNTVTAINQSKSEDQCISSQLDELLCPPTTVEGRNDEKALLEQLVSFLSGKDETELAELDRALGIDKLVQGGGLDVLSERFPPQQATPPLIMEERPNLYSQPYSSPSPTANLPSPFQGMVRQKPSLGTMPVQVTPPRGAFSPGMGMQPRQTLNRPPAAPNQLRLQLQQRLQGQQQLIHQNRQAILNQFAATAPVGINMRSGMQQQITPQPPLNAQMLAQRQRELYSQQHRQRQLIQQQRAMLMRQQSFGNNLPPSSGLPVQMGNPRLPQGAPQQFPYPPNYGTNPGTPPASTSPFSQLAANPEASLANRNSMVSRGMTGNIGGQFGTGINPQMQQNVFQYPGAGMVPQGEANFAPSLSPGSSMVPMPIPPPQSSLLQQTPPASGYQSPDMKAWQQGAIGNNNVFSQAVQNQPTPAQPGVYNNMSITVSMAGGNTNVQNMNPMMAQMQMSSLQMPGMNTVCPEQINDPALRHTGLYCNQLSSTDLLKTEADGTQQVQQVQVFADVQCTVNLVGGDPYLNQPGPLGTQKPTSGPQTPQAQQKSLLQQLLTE
Nuclear receptor subfamily 5 group A member 2 (Homo sapiens), sequence (O00482 whole entry, looked up): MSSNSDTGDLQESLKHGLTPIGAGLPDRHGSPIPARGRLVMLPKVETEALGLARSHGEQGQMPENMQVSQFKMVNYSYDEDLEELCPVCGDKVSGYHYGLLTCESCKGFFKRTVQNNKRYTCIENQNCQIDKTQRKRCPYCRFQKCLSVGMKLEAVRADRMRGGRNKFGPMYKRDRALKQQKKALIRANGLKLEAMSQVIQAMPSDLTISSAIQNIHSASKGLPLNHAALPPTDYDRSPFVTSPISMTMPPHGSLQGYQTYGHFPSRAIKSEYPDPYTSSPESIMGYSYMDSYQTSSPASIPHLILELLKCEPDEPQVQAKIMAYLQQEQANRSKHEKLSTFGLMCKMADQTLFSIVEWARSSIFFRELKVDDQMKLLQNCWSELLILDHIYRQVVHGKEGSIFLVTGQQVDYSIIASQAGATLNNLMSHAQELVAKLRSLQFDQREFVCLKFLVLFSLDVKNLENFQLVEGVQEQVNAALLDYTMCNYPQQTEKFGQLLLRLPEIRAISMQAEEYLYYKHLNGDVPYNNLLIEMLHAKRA

SMILES	inhibition [1]	inhibition [2]	inhibition [3]	inhibition [4]	inhibition [5]	inhibition [6]	inhibition [7]	inhibition [8]
COC(=O)c1cc(O)cc(OC)c1Oc1cc(C)cc(O)c1C(=O)O	13.8%	62.9% (active)	54.2% (active)	60.2% (active)	56.5% (active)	73% (active)	66.9% (active)	65.5% (active)
O=C(/C=C/c1cccs1)NC(=S)NNC(=O)c1ccccc1O	76% (active)	77.6% (active)	57% (active)	78.7% (active)	76.8% (active)	106% (active)	91.8% (active)	86% (active)
COc1ccc(C=C2CS(=O)(=O)CC(=Cc3ccc(OC)cc3)C2=O)cc1	29.7%	46.8% (active)	-73.9%	55.9% (active)	43.9% (active)	83% (active)	83.7% (active)	80.1% (active)
Cc1cc(OCc2nc(N)nc(N)c2-c2ccc(Cl)c(Cl)c2)ccc1[N+](=O)[O-]	52.2% (active)	30.6% (active)	71.3% (active)	30.1% (active)	70.7% (active)	69.5% (active)	63.5% (active)	42% (active)
CC(=O)N(/N=C1\Sc2ccccc2C1=O)c1ccc(C)cc1C	54.1% (active)	37.7% (active)	2.03%	25.4% (active)	-1.06%	11.9%	48.8% (active)	-16.6%
O=C(c1ccccc1)c1c2c(cc3sc4ccccc4[n+]13)-c1cccc3cccc-2c13	49% (active)	61.2% (active)	29.4%	64.6% (active)	47.8% (active)	99.3% (active)	75.1% (active)	81.7% (active)
COc1ccccc1-n1cc([C@@H]2C[C@H]3CN(c4ccccc4)C(=O)[C@]34CCCN24)cn1	53.1% (active)	38% (active)	26.6%	47.4% (active)	36.2% (active)	57.8% (active)	19.5%	69.6% (active)
Cc1ccc(N(CCC#N)C(=O)CCl)cc1C	54.3% (active)	14.7%	7.31%	28.4% (active)	14.8%	58.5% (active)	49.2% (active)	15.7%
COc1ccc(C2=Nn3c([n+](C)c4ccccc43)SC2)cc1	45.3% (active)	68.3% (active)	21.8%	66.5% (active)	59.1% (active)	95.7% (active)	86.5% (active)	78.7% (active)
Cc1ccccc1CN1CC2=C(CCN(Cc3ccccc3)C2=O)N2CCN=C12	47.9% (active)	70.7% (active)	53.7% (active)	66.9% (active)	76.9% (active)	96.3% (active)	88.7% (active)	77.8% (active)
Cn1cnc([N+](=O)[O-])c1Sc1nc(N)nc2c1ncn2C1OC(CO)C(O)C1O (stereo not given)	43.8% (active)	14.7%	-6.11%	9.12%	56.1% (active)	52% (active)	24.3%	45.1% (active)
O=C(O)CSCC(=O)Nc1ccc(C2CCCCC2)cc1	72% (active)	62.4% (active)	64.2% (active)	63.7% (active)	71.4% (active)	78.8% (active)	64.5% (active)	63.6% (active)
OC[C@H]1O[C@@H](n2cnc3c(NCc4ccco4)ncnc32)[C@H](O)[C@@H]1O	58% (active)	44.6% (active)	42.5%	51.8% (active)	55.1% (active)	52.9% (active)	51.4% (active)	61.4% (active)
O=C(Nc1ccc([N+](=O)[O-])cc1)c1ccc(Cn2cc([N+](=O)[O-])cn2)cc1	43.1% (active)	58.7% (active)	29.1%	56.1% (active)	52.3% (active)	77.3% (active)	72.8% (active)	74.4% (active)
O=C(NC(NC(=S)N1CCOCC1)C(Cl)(Cl)Cl)c1ccc(Cl)cc1 (stereo not given)	30.4%	18.7%	23%	15%	47.4% (active)	53.2% (active)	50.2% (active)	20.3%
CCN(CC)c1ccc(C(=C2C=CC(=[N+](CC)CC)C=C2)c2ccc(N(CC)CC)cc2)cc1	85.3% (active)	89.9% (active)	60.9% (active)	84.3% (active)	85.6% (active)	110% (active)	97.1% (active)	97.1% (active)
COc1cccc(/C=N/Nc2ncnc3scc(-c4ccccc4)c23)c1O	83.3% (active)	70.3% (active)	76.8% (active)	65.2% (active)	89.1% (active)	103% (active)	89.4% (active)	65.1% (active)
COCCn1c(C)cc(C2=NNC(=Nc3ccccc3)SC2)c1C	-62.4%	-40.8%	-119%	-64%	-73.4%	-77.6%	-67.8%	-136%

SMILES	inhibition [1]	inhibition [2]	inhibition [3]	inhibition [4]	inhibition [5]	inhibition [6]	inhibition [7]	inhibition [8]
Cc1cc(/C=c2/sc3nc4ccccc4n3c2=O)c(C)n1-c1ccccn1	89.7% (active)	87.8% (active)	82.9% (active)	81.6% (active)	86.4% (active)	84.2% (active)	87.4% (active)	78.8% (active)
c1ccc(-c2nnc(-c3ccccn3)nc2NC2CCCCC2)cc1	70.2% (active)	14.8%	49.1% (active)	18.8%	82.6% (active)	88.9% (active)	74.7% (active)	45.4% (active)
O=C1[C@@H]2Cc3c([nH]c4ccccc34)C(c3ccc([N+](=O)[O-])cc3)N2C(=O)CN1C1CC1 (stereo not given in full)	63.7% (active)	64% (active)	62.3% (active)	62.6% (active)	60.7% (active)	67.9% (active)	71.4% (active)	75.7% (active)
c1ccc(-c2ccc(-c3nc(-c4ccccn4)no3)cc2)cc1	43.5% (active)	35.9% (active)	-28.2%	39.4% (active)	42.4% (active)	13.6%	54.8% (active)	30.9% (active)
COc1ccc(NC(=O)c2sc(=O)n(Cc3cccc(C(F)(F)F)c3)c2C)cc1OC	24.9%	57.4% (active)	19%	52.7% (active)	46% (active)	67.8% (active)	69% (active)	73.9% (active)
CC1=NN(c2nc3ccccc3[nH]2)C(=O)C1Cc1ccccc1 (stereo not given)	53.5% (active)	68% (active)	48.1% (active)	67.5% (active)	70.3% (active)	101% (active)	88.7% (active)	83.6% (active)
O=C(CSc1nc2sc3c(c2c(=O)n1-c1ccccc1)CCCC3)NCc1ccco1	7.86%	-11.9%	4.53%	-16.3%	8.53%	15.3%	10.7%	3.41%
CC(=O)c1c(C)[nH]c(C(=O)OCC(=O)Nc2cccc(S(=O)(=O)N3CCCC3)c2)c1C	20.7%	43.6% (active)	5.87%	38.3% (active)	26.2%	49.3% (active)	48.9% (active)	51.7% (active)
Cc1ccc2[nH]c3nc(N/N=C/c4cccc(O)c4)nnc3c2c1	35.7%	54.6% (active)	27.8%	48.2% (active)	51% (active)	65.6% (active)	63.6% (active)	69.8% (active)
CCCCC(=O)NC(c1ccccc1)c1ccc2cccnc2c1O (stereo not given)	53.3% (active)	36.9% (active)	27.8%	29.2% (active)	60.3% (active)	69.5% (active)	63.6% (active)	73% (active)
COc1ccccc1NC(=S)NN=C(C)c1ccccn1	4.97%	65.2% (active)	-16.5%	64% (active)	81.8% (active)	98.4% (active)	85.8% (active)	70.8% (active)
CC[n+]1ccccc1/C=C1\Sc2ccc(C)cc2N1C	25.7%	64.6% (active)	23.8%	67.7% (active)	40% (active)	75.7% (active)	70.3% (active)	74.5% (active)
CCCc1nc2c(=O)n(C)c(=O)nc-2n(C)n1	70.5% (active)	66.6% (active)	18.4%	64% (active)	56.5% (active)	68.8% (active)	72.8% (active)	73.5% (active)
O=C(N/N=C(\c1ccccc1)c1cccnc1)c1cccc(F)c1	37.5%	31.2% (active)	31%	43% (active)	84% (active)	97.7% (active)	85.7% (active)	58.5% (active)
COc1cccc(/C=N/Nc2ncnc3c2ncn3Cc2ccccc2)c1O	58.9% (active)	31% (active)	48% (active)	28.4% (active)	84.4% (active)	99.4% (active)	86.1% (active)	78.3% (active)
CC1CN(S(=O)(=O)c2ccc(C(=O)NCCCn3ccnc3)cc2)CC(C)O1 (stereo not given)	87.8% (active)	47.5% (active)	67.9% (active)	30.4% (active)	87.1% (active)	99.2% (active)	95.5% (active)	81.1% (active)
CC(=O)NC(c1ccc2ccccc2c1)c1ccc2cccnc2c1O (stereo not given)	81.5% (active)	79.2% (active)	70.4% (active)	74.3% (active)	86.3% (active)	104% (active)	87.6% (active)	79.9% (active)
